# CHO-K1 Ca ag: M1 agonist counterscreen hit in parental CHO-K1 cells | AID 602248 | 360,000 compounds, 0.48% hits | activation, % at 3 µM | Fluo-8 calcium fluorescence; scaled to maximal ATP response, vehicle zero; in the data active means activation above about 15%;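 further: untransfected CHO-K1 host cells lacking M1 receptor as counterscreen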
# CHO-K1 Ca antag: M1 antagonist counterscreen hit in parental CHO-K1 cells; ATP-induced calcium, Fluo-8 fluorescence; inhibition, % at 3 µM; 360,000 compounds, 0.6% hits;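 active means inhibition above a per-plate cutoff, the plate's mean sample inhibition plus 3 SD, cut at about 24% in these data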;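 further: 0% = DMSO plus EC80 ATP and 100% = DMSO alone without ATP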
# CHRM1 antagonist: blocks human M1 muscarinic receptor; P11229; inhibition, % at 3 µM; CHO-K1 hM1, Fluo-8 calcium fluorescence, ACh EC80 antagonist; 360,000 compounds, 1.3% hits;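 active means percent inhibition above its own plate's cutoff, namely the mean of that plate's compound wells plus 3 SD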;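 further: peak over basal fluorescence ratio during 140 s after agonist addition; 0% = ACh EC80 plus DMSO and 100% = DMSO alone without agonist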
# Target sequence (P11229 whole entry, looked up): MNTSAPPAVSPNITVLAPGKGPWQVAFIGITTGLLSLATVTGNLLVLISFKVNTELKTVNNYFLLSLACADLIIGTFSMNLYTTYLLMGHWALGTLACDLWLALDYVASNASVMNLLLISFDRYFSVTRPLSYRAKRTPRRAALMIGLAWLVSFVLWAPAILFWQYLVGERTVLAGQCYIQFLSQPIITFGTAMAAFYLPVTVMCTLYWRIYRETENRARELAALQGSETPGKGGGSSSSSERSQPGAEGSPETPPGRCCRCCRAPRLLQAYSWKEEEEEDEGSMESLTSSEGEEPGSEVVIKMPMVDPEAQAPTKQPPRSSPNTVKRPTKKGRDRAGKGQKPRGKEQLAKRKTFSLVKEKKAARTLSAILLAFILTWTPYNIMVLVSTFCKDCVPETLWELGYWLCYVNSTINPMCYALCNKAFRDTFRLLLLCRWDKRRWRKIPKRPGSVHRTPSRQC
# M1 PAM: potentiates human M1 receptor response to acetylcholine; P11229; CHO-K1 hM1, Fluo-8 calcium fluorescence, ACh EC20; 0% = ACh EC20, 100% = maximal ACh; activation, % at 3 µM; 360,000 compounds, 0.088% hits; AID 588819; in the data active means activation above about 19%, passing the limit was not always enough
# M1 PAM parental: counter-screen for M1 PAMs: effect in parental CHO-K1 cells | ATP EC20, Fluo-8 calcium fluorescence; 0% at ATP EC20, 100% at ATP max | activation, % at 3 µM | 360,000 compounds, 0.02% hits | AID 602247;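 active means activation above the run cutoff, the mean activation of all test compounds plus 3 SD, cut at about 40% in these data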;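 further: peak over basal fluorescence ratio in a 140 s read after ATP addition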
# CHRM1 agonist: human M1 muscarinic receptor agonism. 360,000 compounds, 0.33% hits. P11229. activation, % at 3 µM. CHO-K1 hM1, Fluo-8 calcium fluorescence, agonist mode; 0% DMSO, 100% acetylcholine EC100;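 active means activation above the run's mean compound activation plus 3 SD, cut at about 16% in these data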;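 further: peak over basal fluorescence ratio within a 140 s kinetic read after compound addition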
# An asterisk follows results filed as active; / = no result given. Rows were chosen to be rich in hits. Some 2.3% of all compounds tested hit in one or more screens of this group.
SMILES,CHO-K1 Ca ag,CHO-K1 Ca antag,CHRM1 antagonist,M1 PAM,M1 PAM parental,CHRM1 agonist
Cc1cc(Br)ccc1OCCOCCN1CCCC1,1,1,-4,-8,1,-8
Cc1csc2ncc(C(=O)NC(C)c3ccccc3)c(=O)n12 (stereo unspecified),16*,14,1,-1,4,3
CCN1CCN(c2ccc(NC(=O)c3cc4ccccc4cc3OC)cc2C)CC1,4,-28,99*,-22,22,-5
COC(=O)c1ccc(CSc2nc3ccccc3o2)cc1,0,29*,10,-1,-6,-1
COc1ccc(C(=O)OCCc2sc[n+](CC(=O)c3ccccc3)c2C)cc1,1,1,69*,-32,-16,-11
CCOc1ccccc1C1C(C#N)=C(N)Oc2cc(C)n(Cc3ccccn3)c(=O)c21 (stereo unspecified),-1,32*,-3,10,-7,-1
CSc1nc(Oc2cccc(C(F)(F)F)c2)cc(C(F)(F)F)n1,0,-2,-11,9,12,-1
O=C(Nc1cccc(Cl)c1)Nc1csc([N+](=O)[O-])c1,16*,20,26,0,-6,6
CN(C)C(=O)c1cccc(-c2cccc(-c3nc(C(=O)NCc4ccccc4)cc4c3[C@@H](CCO)N(S(=O)C(C)(C)C)C4)c2)c1 (stereo partly specified),5,25*,23,-13,-9,-5
CCOC(=O)C1CCN(C2=C(NS(=O)(=O)c3ccc(Cl)cc3)C(=O)c3ccccc3C2=O)CC1,1,-4,12,-14,11,30*
CCC(Oc1ccc(C)cc1)C(=O)Nc1ccc(S(=O)(=O)Nc2nccs2)cc1 (stereo unspecified),3,-18,-10,24,-1,19*
Cc1ccc(C(=O)NNC(=O)c2ccc(NC(=O)C(C)(C)C)cc2)cc1,15*,4,-7,9,2,8
O=C(NC(c1ccc(F)cc1)c1ccc2ccccc2n1)C1CCN(Cc2ccc3ccccc3n2)CC1 (stereo unspecified),1,-7,5,-6,14,-6
COc1ccc(C(=O)NCc2nnc(SCC(=O)NCc3ccco3)o2)cc1OC,1,-9,-14,17,2,1
COc1cccc(/C=C/C(=O)Nc2ccc3nc4n(c(=O)c3c2)CCCC4)c1OC,1,2,8,0,-9,0
CCCN(CC#CC(O)(c1ccccc1)c1cccnc1)CCC (stereo unspecified),0,-17,14,-10,9,-6
CCC1(c2ccccc2)NC(=O)N(CC(=O)Nc2cc(S(=O)(=O)N3CCCCCC3)ccc2OC)C1=O (stereo unspecified),9,21,32*,-6,0,0
Cc1cc(C)n(-c2nc3c(c(=O)[nH]c(=O)n3C)n2CCc2ccccc2)n1,0,5,-3,3,4,0
Cc1cc(OC(=O)c2cc(Cl)ccc2Cl)c([N+](=O)[O-])c(=O)[nH]1,0,7,2,-1,8,-2
CCOc1ccc(C(=O)Cn2cnc3ccccc3c2=O)cc1,2,-19,28*,-12,-2,-8
COC(=O)CN1C2=NCCCN2c2ccccc21,0,7,5,-6,-12,-6
Nc1[nH]c(C(=O)c2ccccc2)c(-c2ccccc2C(F)(F)F)c1C(=O)NCc1cccc2ccccc12,1,-16,/,/,10,/
Cc1ccc(S(=O)(=O)N2CCC(C(=O)OC3CCOC3=O)CC2)cc1C (stereo unspecified),3,11,1,3,2,-4
O=C(NCCC(=O)N1CCN(c2ccccc2O)CC1)c1ccc(Br)cc1,1,-6,-35,22*,10,1
CCOC(=O)C1=C(COC(=O)CCc2ccccc2)NC(=O)NC1C (stereo unspecified),3,-10,-5,0,-7,-1
SMILES,CHO-K1 Ca ag,CHO-K1 Ca antag,CHRM1 antagonist,M1 PAM,M1 PAM parental,CHRM1 agonist
O=C(c1[nH]ncc1-c1cccc(Br)c1)C1CO1 (stereo unspecified),0,-8,-16,7,-6,-3
Cc1ccc2c(c1)[C@H]1[C@H](CO2)[C@H](c2ccccc2)[C@]2(C)C(=O)Nc3cc(F)c(F)cc3C(=O)N12,0,-2,41*,-31,-17,-9
CC(=O)N(c1ccccc1)C1CCCC1,0,-12,-7,2,27,-10
CN(C)c1ccc(/C=N/n2c(-c3ccccc3Br)n[nH]c2=S)cc1,2,-4,32*,-25,13,-6
COc1cc(C(=O)NCc2cc3ccccc3n2C)cc(OC)c1OC,16*,16,-3,-1,-11,-3
CCN1CCN(c2ccc(S(=O)(=O)N3CCOCC3)cc2NC(=O)c2ccccc2SC)CC1,0,9,-10,0,-7,24*
COc1cc(C)c(Cl)cc1S(=O)(=O)NCCCN1CCOCC1,1,-31,-5,2,4,-3
CCCCN(CCCC)C(=O)c1ccccc1NC(=O)CN1C(=O)c2ccccc2C1=O,0,-1,-11,8,7,-4
CC1CCCC(NC(=O)COC(=O)/C=C/c2ccc(F)cc2)C1C (stereo unspecified),0,-18,2,2,13,-3
CCCSc1nc(N)nc(-c2cccs2)c1C#N,0,-9,-6,3,-2,-3
CC(C)(C)[C@]1(O)CCN2C[C@H]3c4ccccc4CCc4cccc(c43)[C@@H]2C1,2,-18,-32,4,41*,1
O=C(c1ccc(S(=O)(=O)N2CCCC2)cc1)N1CCCc2ccccc21,2,3,-9,-2,6,-8
O=c1c2ccc([N+](=O)[O-])cc2ncn1CCOc1ccccc1,6,4,36*,-12,-1,-1
C=CCNC(=O)C1CC1(c1cccc(C)c1)c1cccc(C)c1 (stereo unspecified),0,2,0,13,6,1
Cc1ccc2nc(C)c(CN3CCN(c4ccc([N+](=O)[O-])cc4Cl)CC3)n2c1,10,23,37*,-20,-20,-6
CCOC(=O)N1CCN(C(=S)Nc2cccc(C)c2)CC1,0,-2,-2,-1,12,19*
Cc1cc2ncn(CCC(=O)NC3CCCC3)c2cc1C,19*,9,16,-5,5,-5
CN1CCN(C2CN(Cc3cn(Cc4ccc(F)cc4)nn3)S(=O)(=O)C2)CC1 (stereo unspecified),1,-8,/,/,10,/
